# Results reported in PubChem BioAssay (NCI).
# About 79,000 compounds went through this panel and 15% of them were active in at least one assay; those are over-represented in the sample as a whole. A number with no mark means an inactive call. Calls of active or inactive are those of the source. Cut-off read from the data, not from the text of the source: active = growth inhibition above about 70%; inactive = the rest.
# Tests used:
# [1] = NCI Yeast Anticancer Drug Screen. Data for the rad52 strain (AID 147);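 note: 0% = growth of vehicle-treated control cultures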; conditions: S. cerevisiae rad52 mutant growth inhibition, hits give high values
# How it was run: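 Yeast strain carrying a DNA damage repair alteration was exposed to test compounds. Growth inhibition was measured relative to vehicle-treated controls.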
# [2] = NCI Yeast Anticancer Drug Screen. Data for the wt1 strain (AID 149);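 note: 0% = growth of vehicle-treated wt1 cultures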; conditions: S. cerevisiae wt1 strain (SPY 50644) growth inhibition, hits give high values
# How it was run: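 wt1 strain grown with compound or vehicle; inhibition taken from the growth difference.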
# [3] = NCI Yeast Anticancer Drug Screen. Data for the rad50EPP+ strain (AID 151);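 note: 0% = growth of vehicle-treated control cultures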; conditions: S. cerevisiae rad50 mutant strain, hits give high values
# How it was run: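 Yeast strain carrying rad50 alteration (rad50EPP+) exposed to compounds; growth inhibition measured relative to vehicle-treated controls.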
# [4] = NCI Yeast Anticancer Drug Screen. Data for the mgt1 strain (AID 153); conditions: S. cerevisiae mgt1 mutant growth inhibition, hits give high values
# How it was run: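 Yeast mgt1 strain (DNA repair/cell-cycle alteration panel) exposed to compounds; growth inhibition measured relative to vehicle-treated controls.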
# [5] = NCI Yeast Anticancer Drug Screen. Data for the rad50 strain (AID 155);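 note: 0% = growth of vehicle-only cultures of the same strain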; conditions: S. cerevisiae rad50 strain growth inhibition, hits give high values
# How it was run: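 DNA repair mutant yeast, compound exposure, growth read-out; inhibition is taken relative to vehicle.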
# [6] = NCI Yeast Anticancer Drug Screen. Data for the mec2-1 strain (AID 157); conditions: S. cerevisiae mec2-1 strain, hits give high values
# How it was run: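 mec2-1 yeast strain, carrying an alteration in DNA damage repair or cell cycle control, was exposed to compounds; growth inhibition was measured relative to vehicle-treated controls.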
# [7] = NCI Yeast Anticancer Drug Screen. Data for the rad14 strain (AID 159);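 note: 0% = growth of vehicle-treated control cultures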; conditions: S. cerevisiae rad14 strain growth inhibition, hits give high values
# How it was run: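 DNA repair-defective yeast, compound-exposed; % growth inhibition derived by comparison with vehicle-treated controls.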
# [8] = NCI Yeast Anticancer Drug Screen. Data for the sgs1 mgt1 strain (AID 161);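 note: 0% = growth of cultures given vehicle only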; conditions: S. cerevisiae sgs1 mgt1 strain, hits give high values
# How it was run: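 Percent growth inhibition was derived by comparing compound-exposed mutant yeast with vehicle-exposed cultures. The strain carries alterations in DNA damage repair.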
# [9] = NCI Yeast Anticancer Drug Screen. Data for the CLN2oe strain (AID 163);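 note: 0% = growth of vehicle-only control cultures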; conditions: S. cerevisiae CLN2oe strain, hits give high values
# How it was run: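 Yeast cells carrying a defined cell-cycle control alteration were exposed to test compounds. Growth inhibition was scored against vehicle-treated control cultures.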
# [10] = NCI Yeast Anticancer Drug Screen. Data for the cln2 rad14 strain (AID 165);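 note: 0% = growth equal to vehicle treated cultures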; conditions: S. cerevisiae cln2 rad14 strain, hits give high values
# How it was run: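 Yeast carrying cln2 and rad14 alterations (cell cycle control and DNA damage repair) were exposed to compounds. Growth inhibition was measured against vehicle-treated controls.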
# [11] = NCI Yeast Anticancer Drug Screen. Data for the bub3 strain (AID 167); conditions: S. cerevisiae bub3 mutant strain, hits give high values
# How it was run: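 In this screen, a yeast mutant lacking normal mitotic checkpoint function is challenged with compound. Relative growth versus vehicle gives the inhibition value.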
# [12] = NCI Yeast Anticancer Drug Screen. Data for the wt2 strain (AID 169);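 note: 0% = growth of vehicle-treated yeast cultures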; conditions: S. cerevisiae wt2 strain growth inhibition, hits give high values
# How it was run: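 Yeast cells were exposed to test compounds, and growth inhibition was measured relative to vehicle-treated controls.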
# [13] = NCI Yeast Anticancer Drug Screen. Data for the mlh1 strain (AID 171);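 note: 0% = growth of vehicle-treated control cultures of the same strain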; conditions: S. cerevisiae mlh1 strain growth inhibition, hits give high values
# How it was run: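 Yeast carrying a defined genetic alteration in DNA damage repair or cell cycle control were exposed to test compounds. Growth inhibition was measured relative to vehicle-treated controls.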
# [14] = NCI Yeast Anticancer Drug Screen. Data for the sgs1 strain (AID 173);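 note: 0% = growth of vehicle-only control cultures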; conditions: S. cerevisiae sgs1 mutant, hits give high values
# How it was run: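 Yeast mutant strains carrying defined defects in DNA damage repair or cell cycle control were exposed to test compounds. Growth inhibition was scored against vehicle-treated controls.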
# [15] = NCI Yeast Anticancer Drug Screen. Data for the mlh1 rad18 strain (AID 175); conditions: S. cerevisiae mlh1 rad18 strain growth inhibition, hits give high values
# How it was run: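 Growth inhibition of the yeast strain was measured after compound exposure and expressed relative to vehicle-treated controls. The strain carries defined defects in DNA damage repair.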
# [16] = NCI Yeast Anticancer Drug Screen. Data for the rad18 strain (AID 177); conditions: S. cerevisiae rad18 mutant growth inhibition, hits give high values
# How it was run: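 Yeast carrying a defined DNA damage repair alteration were exposed to compounds. Growth inhibition was expressed relative to vehicle-treated controls.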
# [17] = at 5.0 µM (retest, dose inferred, filed as 0.5)
# [18] = at 50.0 µM (retest, dose inferred, filed as 5.0)
smiles,measurement,setting,value
CC(C)S(=O)(=O)/C=C\S(=O)(=O)C(C)C,growth inhibition,[1]; at 1.2 µM,-5%
same,growth inhibition,[1]; at 3.7 µM,-7%
same,growth inhibition,[1]; at 11.0 µM,23%
same,growth inhibition,[1]; at 33.0 µM,75% (active)
same,growth inhibition,[1]; at 100.0 µM,97% (active)
same,growth inhibition,[2]; at 1.2 µM,1%
same,growth inhibition,[2]; at 3.7 µM,19%
same,growth inhibition,[2]; at 11.0 µM,44%
same,growth inhibition,[2]; at 33.0 µM,87% (active)
same,growth inhibition,[2]; at 100.0 µM,98% (active)
same,growth inhibition,[3]; at 1.2 µM,-1%
same,growth inhibition,[3]; at 3.7 µM,-11%
same,growth inhibition,[3]; at 11.0 µM,5%
same,growth inhibition,[3]; at 33.0 µM,26%
same,growth inhibition,[3]; at 100.0 µM,25%
same,growth inhibition,[4]; at 1.2 µM,1%
same,growth inhibition,[4]; at 3.7 µM,-5%
same,growth inhibition,[4]; at 11.0 µM,15%
same,growth inhibition,[4]; at 33.0 µM,63%
same,growth inhibition,[4]; at 100.0 µM,96% (active)
same,growth inhibition,[5]; at 1.2 µM,-5%
same,growth inhibition,[5]; at 3.7 µM,-5%
same,growth inhibition,[5]; [17],-138%
same,growth inhibition,[5]; at 11.0 µM,14%
same,growth inhibition,[5]; at 33.0 µM,83% (active)
same,growth inhibition,[5]; [18],74% (active)
same,growth inhibition,[5]; at 50.0 µM,64.8%
same,growth inhibition,[5]; at 100.0 µM,97% (active)
same,growth inhibition,[6]; at 1.2 µM,1%
same,growth inhibition,[6]; at 3.7 µM,2%
same,growth inhibition,[6]; [17],-45%
same,growth inhibition,[6]; at 11.0 µM,7%
same,growth inhibition,[6]; at 33.0 µM,58%
same,growth inhibition,[6]; [18],69%
same,growth inhibition,[6]; at 50.0 µM,62.8%
same,growth inhibition,[6]; at 100.0 µM,93% (active)
same,growth inhibition,[7]; at 1.2 µM,-3%
same,growth inhibition,[7]; at 3.7 µM,9%
same,growth inhibition,[7]; at 11.0 µM,36%
same,growth inhibition,[7]; at 33.0 µM,55%
same,growth inhibition,[7]; at 100.0 µM,99% (active)
same,growth inhibition,[8]; [17],-56%
same,growth inhibition,[8]; [18],76% (active)
same,growth inhibition,[8]; at 50.0 µM,72% (active)
same,growth inhibition,[9]; at 1.2 µM,-6%
same,growth inhibition,[9]; at 3.7 µM,-4%
same,growth inhibition,[9]; at 11.0 µM,4%
same,growth inhibition,[9]; at 33.0 µM,28%
same,growth inhibition,[9]; at 100.0 µM,85% (active)
same,growth inhibition,[10]; [17],-50%
same,growth inhibition,[10]; [18],-3%
same,growth inhibition,[10]; at 50.0 µM,-17.3%
same,growth inhibition,[11]; at 1.2 µM,-4%
same,growth inhibition,[11]; at 3.7 µM,1%
same,growth inhibition,[11]; [17],-71%
same,growth inhibition,[11]; at 11.0 µM,5%
same,growth inhibition,[11]; at 33.0 µM,52%
same,growth inhibition,[11]; [18],81% (active)
same,growth inhibition,[11]; at 50.0 µM,50.6%
same,growth inhibition,[11]; at 100.0 µM,92% (active)
same,growth inhibition,[12]; at 1.2 µM,5%
same,growth inhibition,[12]; at 3.7 µM,15%
same,growth inhibition,[12]; at 11.0 µM,44%
same,growth inhibition,[12]; at 33.0 µM,90% (active)
same,growth inhibition,[12]; at 100.0 µM,99% (active)
same,growth inhibition,[13]; at 1.2 µM,-8%
same,growth inhibition,[13]; at 3.7 µM,-1%
same,growth inhibition,[13]; at 11.0 µM,1%
same,growth inhibition,[13]; at 33.0 µM,64%
same,growth inhibition,[13]; at 100.0 µM,96% (active)
same,growth inhibition,[14]; at 1.2 µM,-5%
same,growth inhibition,[14]; at 3.7 µM,-8%
same,growth inhibition,[14]; at 11.0 µM,30%
same,growth inhibition,[14]; at 33.0 µM,80% (active)
same,growth inhibition,[14]; at 100.0 µM,98% (active)
same,growth inhibition,[15]; [17],-133%
same,growth inhibition,[15]; [18],85% (active)
same,growth inhibition,[15]; at 50.0 µM,82.8% (active)
same,growth inhibition,[16]; at 1.2 µM,-2%
same,growth inhibition,[16]; at 3.7 µM,5%
same,growth inhibition,[16]; at 11.0 µM,19%
same,growth inhibition,[16]; at 33.0 µM,78% (active)
same,growth inhibition,[16]; at 100.0 µM,93% (active)
c1c[nH]c(CN2CCN(Cc3ncc[nH]3)CC2)n1,growth inhibition,[1]; at 1.2 µM,0%
same,growth inhibition,[1]; at 3.7 µM,72% (active)
same,growth inhibition,[1]; at 11.0 µM,96% (active)
same,growth inhibition,[1]; at 33.0 µM,97% (active)
same,growth inhibition,[1]; at 100.0 µM,98% (active)
same,growth inhibition,[2]; at 1.2 µM,-1%
same,growth inhibition,[2]; at 3.7 µM,7%
same,growth inhibition,[2]; at 11.0 µM,97% (active)
same,growth inhibition,[2]; at 33.0 µM,98% (active)
same,growth inhibition,[2]; at 100.0 µM,99% (active)
same,growth inhibition,[3]; at 1.2 µM,-3%
same,growth inhibition,[3]; at 3.7 µM,3%
same,growth inhibition,[3]; at 11.0 µM,92% (active)
same,growth inhibition,[3]; at 33.0 µM,97% (active)
same,growth inhibition,[3]; at 100.0 µM,98% (active)
same,growth inhibition,[4]; at 1.2 µM,-6%
same,growth inhibition,[4]; at 3.7 µM,2%
same,growth inhibition,[4]; at 11.0 µM,96% (active)
same,growth inhibition,[4]; at 33.0 µM,97% (active)
same,growth inhibition,[4]; at 100.0 µM,99% (active)
same,growth inhibition,[5]; at 1.2 µM,4%
same,growth inhibition,[5]; at 3.7 µM,93% (active)
same,growth inhibition,[5]; [17],89% (active)
same,growth inhibition,[5]; at 11.0 µM,97% (active)
same,growth inhibition,[5]; at 33.0 µM,97% (active)
same,growth inhibition,[5]; [18],99% (active)
same,growth inhibition,[5]; at 50.0 µM,97.4% (active)
same,growth inhibition,[5]; at 100.0 µM,98% (active)
same,growth inhibition,[6]; at 1.2 µM,-5%
same,growth inhibition,[6]; at 3.7 µM,-1%
same,growth inhibition,[6]; [17],26%
same,growth inhibition,[6]; at 11.0 µM,94% (active)
same,growth inhibition,[6]; at 33.0 µM,98% (active)
same,growth inhibition,[6]; [18],98% (active)
same,growth inhibition,[6]; at 50.0 µM,97.7% (active)
same,growth inhibition,[6]; at 100.0 µM,98% (active)
same,growth inhibition,[7]; at 1.2 µM,-4%
same,growth inhibition,[7]; at 3.7 µM,18%
same,growth inhibition,[7]; at 11.0 µM,95% (active)
same,growth inhibition,[7]; at 33.0 µM,98% (active)
same,growth inhibition,[7]; at 100.0 µM,99% (active)
same,growth inhibition,[8]; [17],34%
same,growth inhibition,[8]; [18],99% (active)
same,growth inhibition,[8]; at 50.0 µM,98.5% (active)
same,growth inhibition,[9]; at 1.2 µM,-3%
same,growth inhibition,[9]; at 3.7 µM,12%
same,growth inhibition,[9]; at 11.0 µM,96% (active)
same,growth inhibition,[9]; at 33.0 µM,98% (active)
same,growth inhibition,[9]; at 100.0 µM,98% (active)
same,growth inhibition,[10]; [17],-69%
same,growth inhibition,[10]; [18],99% (active)
same,growth inhibition,[10]; at 50.0 µM,98.7% (active)
same,growth inhibition,[11]; at 1.2 µM,-6%
same,growth inhibition,[11]; at 3.7 µM,27%
same,growth inhibition,[11]; [17],1%
same,growth inhibition,[11]; at 11.0 µM,97% (active)
same,growth inhibition,[11]; at 33.0 µM,97% (active)
same,growth inhibition,[11]; [18],99% (active)
same,growth inhibition,[11]; at 50.0 µM,97.8% (active)
same,growth inhibition,[11]; at 100.0 µM,98% (active)
same,growth inhibition,[12]; at 1.2 µM,-1%
same,growth inhibition,[12]; at 3.7 µM,54%
same,growth inhibition,[12]; at 11.0 µM,98% (active)
same,growth inhibition,[12]; at 33.0 µM,99% (active)
same,growth inhibition,[12]; at 100.0 µM,99% (active)
same,growth inhibition,[13]; at 1.2 µM,-5%
same,growth inhibition,[13]; at 3.7 µM,37%
same,growth inhibition,[13]; at 11.0 µM,97% (active)
same,growth inhibition,[13]; at 33.0 µM,98% (active)
same,growth inhibition,[13]; at 100.0 µM,99% (active)
same,growth inhibition,[14]; at 1.2 µM,-2%
same,growth inhibition,[14]; at 3.7 µM,17%
same,growth inhibition,[14]; at 11.0 µM,96% (active)
same,growth inhibition,[14]; at 33.0 µM,98% (active)
same,growth inhibition,[14]; at 100.0 µM,99% (active)
same,growth inhibition,[15]; [17],46%
same,growth inhibition,[15]; [18],98% (active)
same,growth inhibition,[15]; at 50.0 µM,98% (active)
same,growth inhibition,[16]; at 1.2 µM,0%
same,growth inhibition,[16]; at 3.7 µM,64%
same,growth inhibition,[16]; at 11.0 µM,96% (active)
same,growth inhibition,[16]; at 33.0 µM,98% (active)
same,growth inhibition,[16]; at 100.0 µM,98% (active)
